EWS-Fli inh – blocks EWS/Fli oncoprotein-driven transcription. AID 651661. inhibition, % at 12.6 µM. hit rate 0.67% among 350,000. A673 NR0B1-luciferase reporter, viability-normalised;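 active means mean inhibition of at least 50% after viability correction, with every replicate also passing that limit; inconclusive means mean reaches 50% but only one of two replicates passes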;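 further: firefly luciferase signal divided by Alamar Blue viability fluorescence both relative to DMSO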
RAD54 inh – RAD54 (human) branch migration inhibition. RAD54 Holliday junction branch migration, FAM/BHQ fluorescence. hit rate 0.14% among 360,000. inhibition, % at 10.4 µM;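 active means mean normalized replicate activity at least 40 and at least half of replicates scoring 40 or more; inconclusive means only one of the two criteria met; inactive means mean below 40 and under half of replicates reaching 40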;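 further: 0% = median of neutral control wells and 100% = median of positive control wells; inhibitors cause a drop in the FAM fluorescence signal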
Target sequence (Q92698 whole entry, looked up): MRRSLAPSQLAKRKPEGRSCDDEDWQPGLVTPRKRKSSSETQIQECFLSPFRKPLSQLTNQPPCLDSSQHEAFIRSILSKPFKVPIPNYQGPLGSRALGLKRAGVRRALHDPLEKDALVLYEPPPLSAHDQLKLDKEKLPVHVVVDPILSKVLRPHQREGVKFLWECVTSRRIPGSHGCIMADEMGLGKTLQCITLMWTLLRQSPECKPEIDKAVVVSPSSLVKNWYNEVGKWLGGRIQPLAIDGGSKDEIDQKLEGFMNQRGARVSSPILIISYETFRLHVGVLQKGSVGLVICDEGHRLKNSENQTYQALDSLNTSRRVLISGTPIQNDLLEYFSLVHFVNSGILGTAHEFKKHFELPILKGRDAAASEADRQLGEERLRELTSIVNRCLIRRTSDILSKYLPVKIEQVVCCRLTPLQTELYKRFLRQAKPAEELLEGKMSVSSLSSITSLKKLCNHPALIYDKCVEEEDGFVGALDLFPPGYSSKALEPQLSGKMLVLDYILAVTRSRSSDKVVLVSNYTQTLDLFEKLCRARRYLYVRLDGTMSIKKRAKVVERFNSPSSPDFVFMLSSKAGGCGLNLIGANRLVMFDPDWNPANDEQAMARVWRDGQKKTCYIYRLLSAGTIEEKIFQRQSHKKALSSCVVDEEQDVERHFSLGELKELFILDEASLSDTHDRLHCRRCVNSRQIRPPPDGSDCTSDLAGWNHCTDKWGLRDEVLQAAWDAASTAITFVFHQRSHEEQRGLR
RAD52 inh – RAD52 (human) annealing inhibition; P43351; recombinant RAD52 DNA annealing, FRET fluorescence; inhibition, % at 18.7 µM; hit rate 0.46% among 360,000; AID 651710;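 active means every replicate showing at least 50% inhibition; inconclusive means mean inhibition at least 50% but not in every replicate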
GSIS activator – primary screen for activators of insulin secretion dependent on glucose, INS-1E cells, GLuc reporter luminescence; INS-1E GLuc reporter insulin secretion, 2-3 h; activation, % at 16.6 µM; hit rate 0.61% among 370,000; AID 743287;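 active means lowest replicate activation of at least 40%, so every replicate reaches that level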;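 further: 0% = median of neutral control wells and 100% = median of IBMX positive control wells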
CFTR F508del cor – correctors of CFTR F508del function in bronchial epithelial cells; CFBE cells, YFP halide quenching; stimulated with forskolin plus potentiator P3; % fluorescence drop versus neutral controls; activity (quench increase), % at 7.58 µM; hit rate 0.36% among 350,000; AID 720511;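 active means mean added fluorescence quench of at least 8% versus neutral control, with both replicates also reaching 8%; inconclusive means only one of the mean or replicate conditions met; inactive means mean below 8% and not both replicates reaching 8%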;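 further: cells transiently co-express mutant CFTR-F508del with the halide-sensitive YFP; corrector assay measuring rescue of mutant channel to the surface after 24 h compound exposure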
LGR2 inh – inhibitors of bursicon-induced Drosophila LGR2 receptor cAMP signaling | hit rate 0.35% among 380,000 | HEK293 LGR2, CRE-luciferase, bursicon-stimulated, 4 h | AID 720647 | inhibition, % at 9.99 µM;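 active means drop in luminescence signal, shown as inhibition above about 50% in the replicate tests, limit read from the data, passing the limit was not always enough; inconclusive means probably only some replicates passing the limit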;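 further: agonist challenge used bursicon conditioned medium at about half maximal strength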
Starred values were filed as active, the others as inactive; i = inactive; ? = inconclusive; . = no result shown. Rows were chosen to be rich in hits. Some 1.8% of all compounds tested hit in one or more screens of this group.

SMILES	EWS-Fli inh	RAD54 inh	RAD52 inh	GSIS activator	CFTR F508del cor	LGR2 inh
N#CCOC(=O)[C@H](Cc1c[nH]c2ccccc12)NS(=O)(=O)c1ccc(Cl)cc1	-0.8	2.5	-28.1	-12.6	-4.0	-2.6
CCCCc1[nH]c(=O)c(C#N)c2c1CCCC2	.	.	.	99.5*	.	-8.9
Cn1cccc1/C=C1\SC(=Nc2cccc(O)c2)NC1=O	-11.0	-7.4	-7.9	-21.9	9.1*	-58.8
CCN1C(=O)CS/C1=N\S(=O)(=O)c1ccc(Cl)cc1	-6.0	-6.9	-15.8	-0.8	-2.5	-13.1
C/C=C/Cn1c(SC)nc2c1c(=O)[nH]c(=O)n2C	.	1.2	.	.	.	.
Cc1ccc(CSCCNC(=O)CCSc2ccccc2)cc1	.	-8.5	.	.	.	.
Cc1ccc(S(=O)(=O)c2nnn3c2nc(N2CCOCC2)c2ccccc23)cc1	.	-3.7	-4.1	14.6	-1.0	-3.6
CCCN1CCN(CCCNC(=O)c2cc3c(s2)-c2c(C)cccc2OC3)CC1	.	38.6	33.9	20.4	0.3	-22.6
COc1cc2ccc(C(C)=O)cc2cc1OC	-6.5	10.2	-7.6	47.6*	1.5	-6.9
O=C(c1cccc(S(=O)(=O)N2CCN(c3ccc(F)cc3)CC2)c1)N1CCCC(C(F)(F)F)C1 (stereo not drawn)	20.5	-8.6	1.4	-72.4	10.0*	14.9
COc1ccc2sc(N(CCCN(C)C)C(=O)c3nc4ccccc4s3)nc2c1	-32.6	20.1	21.9	-3.4	0.2	-15.0
CN(C)CC#Cc1ccc([C@@H]2[C@H]3CN(C(=O)Nc4ccccc4F)CCCCN3[C@H]2CO)cc1	3.2	10.0	41.5	10.9	0.1	4.3
C=CC[N+](C)(C)c1ccc(CCC(=O)CCc2ccc([N+](C)(C)CC=C)cc2)cc1	-2.7	6.8	4.7	.	1.5	-21.8
N#Cc1c2ccc([N+](=O)[O-])cc2[n+]([O-])n1-c1ccccc1	62.1*	-4.5	-37.9	0.2	-14.5	12.2
COc1ccc(-c2nc(CS(=O)CC(=O)NC(C)CCc3ccccc3)c(C)o2)cc1OC (stereo not drawn)	8.2	-4.4	-5.8	49.3*	2.7	-17.6
O=C(O)c1ccc(CSc2nc3ccc(NC(=O)c4ccccc4C(=O)O)cc3s2)cc1	-1.1	-8.9	-30.4	-0.7	-5.8	10.7
Cn1c(=O)c(NCCO)c2c3c(cccc31)C(=O)c1ccccc1-2	.	i	i	-5.5	.	1.5
CCN(CC)C(=O)C1CC(=O)N(c2ccc(OC)cc2)C1c1ccc(OC)cc1 (stereo not drawn)	.	9.1	.	.	.	.
O=c1c(-c2ccc(Cl)cc2)c[nH]n1-c1ccccc1	-65.0	-4.0	-10.3	-10.0	-2.5	-16.9
Cc1ccc(N/C(N)=N/c2nc(CSc3nnc(C)s3)cc(=O)[nH]2)c(C)c1	68.5*	.	-29.2	9.8	3.9	11.7
O=C(NCc1cccnc1)/C(=C\c1ccc(-c2cccc(Cl)c2)o1)S(=O)(=O)c1ccccc1	.	2.7	.	-5.6	.	87.1*
O=C(c1ccco1)N1CCCN(C(=O)c2ccco2)CC1	.	.	.	13.0	.	.
Cc1cccc(N2CCN(C(=O)c3ccc(N4CCCC4=O)cc3)CC2C)c1 (stereo not drawn)	.	-4.8	.	.	.	.
Cn1ccc(C(=O)Nc2ccc(Br)cc2Br)n1	-92.7	.	.	18.4	-0.6	-41.9
CN(C)c1ccc(N=Cc2nc(-c3ccccc3)oc2OC(=O)c2cccc(Br)c2)cc1	.	-3.4	.	-6.5	.	-69.3
SMILES	EWS-Fli inh	RAD54 inh	RAD52 inh	GSIS activator	CFTR F508del cor	LGR2 inh
CC(C)(C)SCCNC(=O)CN(c1ccccc1)S(=O)(=O)c1ccc(F)cc1	13.0	-2.1	-12.7	7.3	1.8	17.6
COc1cccc(CNC(=O)c2cccnc2Sc2ccccc2)c1	.	-0.2	-4.1	48.3*	-0.5	-49.2
C#C[C@]1(O)CC[C@H]2[C@@H]3CCc4cc(OC)ccc4[C@H]3CC[C@@]21C	-8.9	0.9	-3.1	.	8.4*	-9.9
N#CCc1nn2c(-c3ccccc3)ccnc2c1C#N	-0.8	2.5	-28.5	45.6*	2.5	4.3
C[C@@H]1CN([C@@H](C)CO)C(=O)CCCn2nncc2CO[C@@H]1CN(C)S(=O)(=O)c1cccs1	-3.8	-1.8	-6.3	-4.6	2.0	1.8
COc1ccc(C#Cc2ccc([C@@H]3[C@H](CO)N4CCCCN(Cc5ccccc5F)C[C@@H]34)cc2)cc1	30.4	17.8	41.3	50.0*	0.3	-29.4
COc1ccc(C2C3=C(COC3=O)Oc3cc4c(cc32)OCO4)cc1OC (stereo not drawn)	17.2	.	-15.6	.	9.6*	-9.3
CN(C)C(=O)c1cccc(-c2ccccc2[C@H]2[C@H](C#N)N(C(=O)C3CCC3)[C@H]2CO)c1	-7.3	.	61.9*	7.0	-2.3	2.3
C#C[C@]1(O)CC[C@H]2[C@@H]3CCc4cc(OC5CCCC5)ccc4[C@H]3CC[C@@]21C	-1.2	-26.6	2.8	5.8	8.7*	10.8
CCCCc1c(-c2ccccc2OC)ncn1C(C)c1ccccc1 (stereo not drawn)	16.4	.	-19.7	91.8*	2.3	30.4
Cc1ccc(C(=O)Nc2cccc(C(=O)N/N=C/c3ccc(F)cc3)c2)cc1	-12.4	-8.7	-11.4	101.2*	1.1	-44.5
COc1ccc(Nc2nc3nonc3nc2N2CCCCC2)cc1	2.4	5.5	-8.0	-7.2	-0.2	.
COc1ccc(CN(C)C[C@@H]2OCCCC[C@H](C)Oc3ccc(NS(=O)(=O)c4ccc(Cl)cc4)cc3C(=O)N([C@H](C)CO)C[C@H]2C)cc1	6.8	2.3	57.5*	-28.9	-1.4	10.4
c1cncc(CSc2nnc3ccc(-c4ccco4)nn23)c1	-1.4	9.2	0.8	-0.2	0.2	-5.3
CN(CC(=O)Nc1ccc(N2CCOCC2)cc1)C(=O)c1ccc(CS(C)(=O)=O)cc1	13.4	-1.7	-3.7	2.0	-0.7	-7.5
COc1cccc(-c2cc(C(=O)Nc3cc(C)on3)no2)c1	.	.	.	72.8*	.	.
Cc1noc(C)c1NC(=O)Nc1ccc2c(c1)C(=O)N([C@H](C)CO)C[C@H](C)[C@H](CN(C)C(=O)Nc1ccccc1)O2	-4.5	.	.	8.4	1.8	-18.5
COc1cc2c(cc1OC)C1Cc3ccc(OC)c(OC)c3CN1CC2 (stereo not drawn)	.	5.8	.	2.2	.	6.5
C/C=C/Cn1c(Br)nc2c1c(=O)[nH]c(=O)n2C	0.3	-16.6	13.1	64.9*	1.6	5.4
COc1ccccc1-c1ccc(C2[C@@H]3CN(S(=O)(=O)c4ccccc4C)C[C@H]2N3)cc1 (stereo partly drawn)	-15.0	.	50.8*	-28.8	0.0	23.6
Fc1ccccc1/C=C/c1ccc2ccccc2n1	.	4.0	.	4.3	.	89.9*

Screens: PubChem, Broad Institute
